Results on seven compounds are retold here after PubChem BioAssay (NCATS).

Inconclusive results are not listed. The source made the active and inactive calls. Calls follow the shape of the dose curve; as a rule, active = well fitted curve in the direction sought with a large enough effect; inconclusive = small, poorly fitted or top-dose-only effect, or another doubt; inactive = no such curve, though single readings can be large; an effect the other way counts as inactive or inconclusive.
Potency is read from the fitted curve at half-maximal effect.

One assay concerns the target Aldehyde dehydrogenase 1A1 (Homo sapiens) (UniProt P00352). The assay can be described thus: qHTS for Inhibitors of the Aldehyde Dehydrogenase Family (ALDH1A1) Confirmatory screens (AID 2061316). Also: nearly all actives have a fitted effect of over 65% in size. As to activity change, negative = inhibition: % is scaled to controls: 0 for no effect and ±100 for the full control effect. To be noted: ALDH inhibition qHTS; series mostly up to 47.3 µM; activity change, negative = inhibition: at the top concentration. On the technique in general: In qHTS, concentration-response curves come from the screen itself.
In the case of `N[C@H](C(=O)O)[C@H](O)C(=O)O`, the “activity change, negative = inhibition” value is 4.89% (inactive).

Consider `CC(C)N(CCC(=O)c1ccc2ccccc2c1)Cc1ccccc1`, for which the Potency was 0.0449 µM (active).

Turning to `Cc1cn[nH]c1`, the “activity change, negative = inhibition” value is -2.23% (inactive).

Tested on in a further assay: not listed separately
Kind of assay: BET inhibitor-based combinations targeting novel dependencies in MECOM-rearranged (r) AML: SET-2 cell line (AID 2202231). Also: nearly all actives have a fitted effect of over 35% in size.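 As to viability: plate controls were DMSO treated cells for no effect and wells without cells for full effect.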 As to conditions: SET-2 AML cells viability, CellTiter-Glo luminescence, 48 h; viability: stronger effect = lower value, concentration not given here. The procedure, abridged: (§1)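 Readout: CellTiter-Glo luminescence. Exposure: 48 h, 11 concentrations, 500 cells/well. Metric: AUC and within-line Z-AUC after DMSO/empty-well normalization.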
On to `CCCc1nn(C)c2c(=O)[nH]c(-c3cc(S(=O)(=O)N4CCN(C)CC4)ccc3OCC)nc12`, for which the viability is 114% (inactive).

`CC(C)N(CCC(=O)c1ccc2ccccc2c1)Cc1ccccc1`: the Potency is 8.33 µM (active).

As for `CCN(CC)CCCC(C)Nc1c2ccc(Cl)cc2nc2ccc(OC)cc12` (stereo unspecified), the Potency was 7.42 µM (active).

Take `Cc1cc(C(C)(C)C)c(O)c(C)c1CC1=NCCN1`: the viability was 118% (inactive).

Tested on in a further assay: not listed separately
The assay can be described thus: BET inhibitor-based combinations targeting novel dependencies in MECOM-rearranged (r) AML: OCI-AML3 cell line (AID 2202232). Also: nearly all actives have a fitted effect of over 35% in size.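 As to viability (% of control): plate controls were DMSO vehicle wells for no effect and wells without cells for full effect.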 To be noted: CellTiter-Glo luminescence, 48 h; Potency: OCI-AML3 viability; series mostly up to 46 µM; viability (% of control): at the top concentration. Summed up: as §1
A general note: ATP-based viability assays read luminescence as a measure of living cells.
Consider `CCCc1nn(C)c2c(=O)[nH]c(-c3cc(S(=O)(=O)N4CCN(C)CC4)ccc3OCC)nc12`, for which the “viability (% of control)” value was 94.8% (inactive).

As for `O=S(=O)(c1cccc2c(I)cccc12)N1CCCNCC1`, the Potency was 20.9 µM (active).

Take `CC(C)N(CCC(=O)c1ccc2ccccc2c1)Cc1ccccc1`: the Potency is 4.17 µM (active).

As to `CCN(CC)CCCC(C)Nc1c2ccc(Cl)cc2nc2ccc(OC)cc12` (stereo unspecified), the Potency is 7.42 µM (active).

As to `Cc1cc(C(C)(C)C)c(O)c(C)c1CC1=NCCN1`, the “viability (% of control)” value is 105% (inactive).

Tested on in another assay: not listed separately
Kind of assay: BET inhibitor-based combinations targeting novel dependencies in MECOM-rearranged (r) AML: MV-4-11 cell line (AID 2202233). Also: nearly all actives have a fitted effect of over 45% in size.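 As to viability, % of control: plate controls were DMSO for no effect and blank wells for full effect.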 As to conditions: MV-4-11 AML viability, CellTiter-Glo luminescence, 48 h; series mostly up to 46 µM; viability, % of control: at the top concentration. Summed up: (§2)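 Seeding density was 500 cells/well, and drug exposure lasted 48 hr under standard culture conditions. Read-out used CellTiter-Glo reagent with a 15 min room-temperature incubation before luminescence measurement; AUC and Z-AUC summarize the normalized responses.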
Regarding `O=S(=O)(c1cccc2c(I)cccc12)N1CCCNCC1`, the “viability, % of control” value is 97.3% (inactive).

For the compound `CC(C)N(CCC(=O)c1ccc2ccccc2c1)Cc1ccccc1`, the Potency was 2.09 µM (active).

Take `CCN(CC)CCCC(C)Nc1c2ccc(Cl)cc2nc2ccc(OC)cc12` (stereo unspecified): the Potency is 2.95 µM (active).

As for `Cc1cc(C(C)(C)C)c(O)c(C)c1CC1=NCCN1`, the “viability, % of control” value was 99.9% (inactive).

Tested on in a further assay: not listed separately
The assay can be described thus: BET inhibitor-based combinations targeting novel dependencies in MECOM-rearranged (r) AML: HNT-34 cell line (AID 2202234). Also: nearly all actives have a fitted effect of over 35% in size.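 As to viability (% of control): plate controls were vehicle wells for no effect and cell-free wells for full effect.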 To be noted: HNT-34 AML viability, CellTiter-Glo luminescence, 48 h; series mostly up to 46 µM; viability (% of control): at the top concentration. Summed up:
as §2
As to `CCCc1nn(C)c2c(=O)[nH]c(-c3cc(S(=O)(=O)N4CCN(C)CC4)ccc3OCC)nc12`, the “viability (% of control)” value was 102% (inactive).

For `O=S(=O)(c1cccc2c(I)cccc12)N1CCCNCC1`, the “viability (% of control)” value is 86.7% (inactive).

For `CC(C)N(CCC(=O)c1ccc2ccccc2c1)Cc1ccccc1`, the Potency was 5.25 µM (active).

For `CCN(CC)CCCC(C)Nc1c2ccc(Cl)cc2nc2ccc(OC)cc12` (stereo unspecified), the Potency was 7.42 µM (active).

`Cc1cc(C(C)(C)C)c(O)c(C)c1CC1=NCCN1`: the “viability (% of control)” value was 99.5% (inactive).

Tested on in a further assay: not listed separately
The assay can be described thus: BET inhibitor-based combinations targeting novel dependencies in MECOM-rearranged (r) AML: UCSD-AML1 cell line (AID 2202235). Also: nearly all actives have a fitted effect of over 40% in size.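 As to viability (% of control): plate controls were DMSO vehicle wells for no effect and blank wells for full effect.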 To be noted: UCSD-AML1 AML cells viability, CellTiter-Glo, 48 h; series mostly up to 46 µM; viability (% of control): at the top concentration. The procedure, abridged:
as §2
As for `CCCc1nn(C)c2c(=O)[nH]c(-c3cc(S(=O)(=O)N4CCN(C)CC4)ccc3OCC)nc12`, the “viability (% of control)” value is 103% (inactive).

As for `O=S(=O)(c1cccc2c(I)cccc12)N1CCCNCC1`, the “viability (% of control)” value is 96% (inactive).

In the case of `CC(C)N(CCC(=O)c1ccc2ccccc2c1)Cc1ccccc1`, the Potency was 4.17 µM (active).

For the compound `Cc1cn[nH]c1`, the “viability (% of control)” value was 112% (inactive).

`CCN(CC)CCCC(C)Nc1c2ccc(Cl)cc2nc2ccc(OC)cc12` (stereo unspecified): the Potency was 4.68 µM (active).

Consider `Cc1cc(C(C)(C)C)c(O)c(C)c1CC1=NCCN1`, for which the “viability (% of control)” value was 112% (inactive).

Tested on in the next assay: not listed separately
The assay can be described thus: BET inhibitor-based combinations targeting novel dependencies in MECOM-rearranged (r) AML: AML-191 cell line (AID 2202236; also: nearly all actives have a fitted effect of over 35% in size;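 as to viability (% of control): plate controls were vehicle wells for no effect and wells without cells for full effect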). To be noted: AML-191 viability, CellTiter-Glo luminescence, 48 h; series mostly up to 46 µM; viability (% of control): at the top concentration. The procedure, abridged: as §1
On to `CCCc1nn(C)c2c(=O)[nH]c(-c3cc(S(=O)(=O)N4CCN(C)CC4)ccc3OCC)nc12`, for which the “viability (% of control)” value was 92.5% (inactive).

On to `CC(C)N(CCC(=O)c1ccc2ccccc2c1)Cc1ccccc1`, for which the Potency was 6.61 µM (active).

Regarding `CCN(CC)CCCC(C)Nc1c2ccc(Cl)cc2nc2ccc(OC)cc12` (stereo unspecified), the Potency is 7.42 µM (active).

Turning to `Cc1cc(C(C)(C)C)c(O)c(C)c1CC1=NCCN1`, the “viability (% of control)” value was 112% (inactive).

Tested on in another assay: not listed separately
Kind of assay: BET inhibitor-based combinations targeting novel dependencies in MECOM-rearranged (r) AML: AML-194 cell line (AID 2202237; also: nearly all actives have a fitted effect of over 40% in size;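 as to viability (% of control): plate controls were vehicle wells for no effect and wells without cells for full effect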). As to conditions: AML-194 (MECOM-r AML) viability, CellTiter-Glo, 48 h; series mostly up to 46 µM; viability (% of control): at the top concentration. The procedure, abridged: as §1
Regarding `CCCc1nn(C)c2c(=O)[nH]c(-c3cc(S(=O)(=O)N4CCN(C)CC4)ccc3OCC)nc12`, the “viability (% of control)” value was 95.8% (inactive).

Consider `O=S(=O)(c1cccc2c(I)cccc12)N1CCCNCC1`, for which the “viability (% of control)” value is 101% (inactive).

`CC(C)N(CCC(=O)c1ccc2ccccc2c1)Cc1ccccc1`: the Potency is 7.42 µM (active).

Take `CCN(CC)CCCC(C)Nc1c2ccc(Cl)cc2nc2ccc(OC)cc12` (stereo unspecified): the Potency is 7.42 µM (active).

Turning to `Cc1cc(C(C)(C)C)c(O)c(C)c1CC1=NCCN1`, the “viability (% of control)” value was 107% (inactive).

A word on the viability: it is a read-out of living cells in per cent, often relative to untreated cells.
